PubChem BioAssay (NCATS)
Unmarked numbers belong to inactive results. Records with an inconclusive call do not appear. Where a call stands in place of a potency, no number is given. The source made the active and inactive calls. Calls follow the shape of the dose curve; as a rule, active = well fitted curve in the direction sought with a large enough effect; inconclusive = small, poorly fitted or top-dose-only effect, or another doubt; inactive = no such curve, though single readings can be large; an effect the other way counts as inactive or inconclusive.

Experiments:
[1] = target: Rap guanine nucleotide exchange factor 3 (Homo sapiens) (UniProt O95398); assay: Confirmatory qHTS for antagonist of cAMP-regulated guanine nucleotide exchange factor 3 (EPAC1) (AID 1645880); settings: EPAC1 Rap1B-BODIPY-GDP exchange, fluorescence; activity, negative = inhibition: at 115 µM (top of the series); also: nearly all actives have a fitted effect of over 55% in size; also: potency is read from the fitted curve at half-maximal effect
Rap guanine nucleotide exchange factor 3 (Homo sapiens), sequence (O95398 whole entry, looked up): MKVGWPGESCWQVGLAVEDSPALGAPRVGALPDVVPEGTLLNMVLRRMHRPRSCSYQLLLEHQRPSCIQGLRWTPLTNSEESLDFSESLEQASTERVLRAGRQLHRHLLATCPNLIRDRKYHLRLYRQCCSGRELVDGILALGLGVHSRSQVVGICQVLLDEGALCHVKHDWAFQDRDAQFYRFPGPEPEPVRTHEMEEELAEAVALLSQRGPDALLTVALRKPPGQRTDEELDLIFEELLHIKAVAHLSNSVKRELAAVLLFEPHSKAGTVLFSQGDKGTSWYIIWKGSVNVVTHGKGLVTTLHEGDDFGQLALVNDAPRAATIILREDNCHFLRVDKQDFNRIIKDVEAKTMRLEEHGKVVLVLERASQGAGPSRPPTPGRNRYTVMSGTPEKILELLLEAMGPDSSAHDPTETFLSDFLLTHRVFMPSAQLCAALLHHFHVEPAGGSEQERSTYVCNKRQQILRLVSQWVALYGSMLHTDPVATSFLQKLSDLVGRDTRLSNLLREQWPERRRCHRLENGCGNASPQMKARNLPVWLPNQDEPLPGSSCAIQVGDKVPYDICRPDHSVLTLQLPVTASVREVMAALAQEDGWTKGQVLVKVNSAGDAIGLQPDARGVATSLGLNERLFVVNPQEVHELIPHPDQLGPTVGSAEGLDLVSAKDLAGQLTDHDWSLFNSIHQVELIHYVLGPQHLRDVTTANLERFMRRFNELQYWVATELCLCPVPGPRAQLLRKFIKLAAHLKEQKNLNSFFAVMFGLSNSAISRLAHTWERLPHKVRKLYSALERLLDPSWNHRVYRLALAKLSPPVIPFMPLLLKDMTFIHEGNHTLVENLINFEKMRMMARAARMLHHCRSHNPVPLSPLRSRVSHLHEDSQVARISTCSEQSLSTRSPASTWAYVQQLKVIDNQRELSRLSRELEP
Summary of the method: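 Nucleotide exchange uses 100 nM EPAC1, 250 nM RAP1B-BODIPY-GDP and 50 uM GDP, with compounds in a concentration-titration series. After 5 min at room temperature, fluorescence (480 nm ex/540 nm em) is read every 5 min for 30 min. Data are normalized to control ATA and DMSO.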

[2] = target: Rap guanine nucleotide exchange factor 3 (Homo sapiens) (UniProt O95398); assay: Confirmatory qHTS for agonist of cAMP-regulated guanine nucleotide exchange factor 3 (EPAC1) (AID 1645881); also: nearly all actives have a fitted effect of over 75% in size; also: potency is read from the fitted curve at half-maximal effect
[3] = target: Rap guanine nucleotide exchange factor 4 (Homo sapiens) (UniProt Q8WZA2); assay: Confirmatory qHTS for agonist of cAMP-regulated guanine nucleotide exchange factor 4 (EPAC2) (AID 1645884);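 also: nucleotide exchange releases bodipy-GDP from Rap1 and this lowers its fluorescence; nearly all actives have a fitted effect of over 65% in size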
Rap guanine nucleotide exchange factor 4 (Homo sapiens), sequence (Q8WZA2 whole entry, looked up): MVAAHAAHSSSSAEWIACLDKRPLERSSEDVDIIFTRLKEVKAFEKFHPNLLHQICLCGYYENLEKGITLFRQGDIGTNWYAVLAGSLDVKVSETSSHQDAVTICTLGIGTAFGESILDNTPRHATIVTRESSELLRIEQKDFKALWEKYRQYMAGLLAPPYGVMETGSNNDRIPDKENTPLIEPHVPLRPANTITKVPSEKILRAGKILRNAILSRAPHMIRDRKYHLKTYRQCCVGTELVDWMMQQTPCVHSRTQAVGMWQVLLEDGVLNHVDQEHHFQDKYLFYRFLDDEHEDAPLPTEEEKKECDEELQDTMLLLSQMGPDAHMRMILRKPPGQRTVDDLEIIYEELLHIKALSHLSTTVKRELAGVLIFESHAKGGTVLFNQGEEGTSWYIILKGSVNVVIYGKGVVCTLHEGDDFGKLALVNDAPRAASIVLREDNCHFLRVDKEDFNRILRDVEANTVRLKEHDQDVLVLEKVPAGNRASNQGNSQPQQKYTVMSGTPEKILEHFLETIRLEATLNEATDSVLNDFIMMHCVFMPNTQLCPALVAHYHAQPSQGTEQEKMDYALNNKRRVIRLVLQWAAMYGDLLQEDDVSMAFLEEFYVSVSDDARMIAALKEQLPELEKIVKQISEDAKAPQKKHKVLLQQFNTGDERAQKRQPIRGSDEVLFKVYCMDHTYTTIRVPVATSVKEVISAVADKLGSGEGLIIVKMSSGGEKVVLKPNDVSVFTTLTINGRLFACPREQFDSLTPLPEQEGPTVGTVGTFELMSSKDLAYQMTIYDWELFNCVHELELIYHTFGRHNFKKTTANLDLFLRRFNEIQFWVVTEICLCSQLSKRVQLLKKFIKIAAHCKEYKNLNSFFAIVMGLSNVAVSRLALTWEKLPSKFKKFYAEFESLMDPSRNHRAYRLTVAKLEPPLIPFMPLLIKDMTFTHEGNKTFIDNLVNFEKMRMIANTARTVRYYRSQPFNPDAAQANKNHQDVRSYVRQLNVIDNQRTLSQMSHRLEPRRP

[4] = target: Rap guanine nucleotide exchange factor 3 (Homo sapiens) (UniProt O95398); assay: Counterscreen qHTS for agonist of cAMP-regulated guanine nucleotide exchange factor 3 (EPAC1) (AID 1645889); also: nearly all actives have a fitted effect of over 40% in size
Summary of the method: (§1)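 Rap1B-BODIPY-GDP 250 nM + GDP 50 uM; cpds 7-pt, final 9.74 nM–152 uM (activator mode) or from 7.32 nM upwards (inhibitor mode); RT; FI 480/540 nm at 5 and 30 min, then ± cAMP, reread.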

[5] = target: Rap guanine nucleotide exchange factor 4 (Homo sapiens) (UniProt Q8WZA2); assay: Confirmatory qHTS for antagonist of cAMP-regulated guanine nucleotide exchange factor 4 (EPAC2) (AID 1645885); also: nearly all actives have a fitted effect of over 25% in size
[6] = target: Rap guanine nucleotide exchange factor 3 (Homo sapiens) (UniProt O95398); assay: Counterscreen qHTS for antagonist of cAMP-regulated guanine nucleotide exchange factor 3 (EPAC1) (AID 1645888);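 also: fluorescence loss as bound BODIPY-GDP is released from Rap1B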
Summary of the method: as §1

[7] = target: Tumor susceptibility gene 101 protein (Homo sapiens) (UniProt Q99816); assay: qHTS Assay for Iinhibitors of HIV-1 Budding by Blocking the Interaction of PTAP/TSG101: Hit Validation (AID 651600); also: potency is read from the fitted curve at half-maximal effect; nearly all actives have a fitted effect of over 70% in size
Tumor susceptibility gene 101 protein (Homo sapiens), sequence (Q99816 whole entry, looked up, the tested form may be a part): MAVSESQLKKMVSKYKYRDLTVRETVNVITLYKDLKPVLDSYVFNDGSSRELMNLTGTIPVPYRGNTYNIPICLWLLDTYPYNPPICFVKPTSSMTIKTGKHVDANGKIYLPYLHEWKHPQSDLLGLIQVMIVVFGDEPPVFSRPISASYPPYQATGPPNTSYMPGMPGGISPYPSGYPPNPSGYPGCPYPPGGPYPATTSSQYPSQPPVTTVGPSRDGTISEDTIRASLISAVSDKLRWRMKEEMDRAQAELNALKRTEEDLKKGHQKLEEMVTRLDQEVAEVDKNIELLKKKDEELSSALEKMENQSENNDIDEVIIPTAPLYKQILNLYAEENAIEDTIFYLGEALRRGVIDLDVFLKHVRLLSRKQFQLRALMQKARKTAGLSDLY
Summary of the method: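 Fluorescence polarization binding assay: Tsg101 binding domain (10 uM) mixed with compounds and FITC-labeled PTAP peptide (50 nM) in HEPES pH 7.5, 0.15 M NaCl, 0.01% Tween 20, EDTA, TCEP; 20 min at r.t.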

[8] = target: Cytochrome P450 3A4 (Homo sapiens) (UniProt P08684); assay: qHTS Assay for Activators of Cytochrome P450 3A4 (AID 885); also: nearly all actives have a fitted effect of over 65% in size
Cytochrome P450 3A4 (Homo sapiens), sequence (P08684 whole entry, looked up): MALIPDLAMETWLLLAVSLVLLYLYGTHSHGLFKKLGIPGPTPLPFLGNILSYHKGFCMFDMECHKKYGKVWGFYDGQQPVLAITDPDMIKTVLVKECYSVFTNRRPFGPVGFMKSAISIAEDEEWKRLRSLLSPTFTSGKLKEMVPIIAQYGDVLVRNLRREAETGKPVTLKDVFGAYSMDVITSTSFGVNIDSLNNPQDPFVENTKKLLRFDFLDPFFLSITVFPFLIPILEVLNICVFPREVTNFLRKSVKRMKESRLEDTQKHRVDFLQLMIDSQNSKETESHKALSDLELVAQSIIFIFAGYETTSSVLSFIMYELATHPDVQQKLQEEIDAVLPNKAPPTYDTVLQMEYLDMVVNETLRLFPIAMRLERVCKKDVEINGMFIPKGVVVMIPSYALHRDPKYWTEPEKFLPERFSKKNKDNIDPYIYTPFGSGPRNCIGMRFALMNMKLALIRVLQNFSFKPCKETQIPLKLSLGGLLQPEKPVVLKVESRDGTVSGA
Summary of the method: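 Signal was normalized against complete inhibition by 57 uM ketoconazole. The reaction used 20nM CYP3A4 with 25uM Luciferin-PPXE, 10-min compound preincubation and a 60-min NADPH-supported step at RT.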

[9] = target: DNA dC->dU-editing enzyme APOBEC-3G (Homo sapiens) (UniProt Q9HC16); assay: qHTS for inhibitors of Vif-A3G interactions: Validation (AID 588379)
DNA dC->dU-editing enzyme APOBEC-3G (Homo sapiens), sequence (Q9HC16 whole entry, looked up): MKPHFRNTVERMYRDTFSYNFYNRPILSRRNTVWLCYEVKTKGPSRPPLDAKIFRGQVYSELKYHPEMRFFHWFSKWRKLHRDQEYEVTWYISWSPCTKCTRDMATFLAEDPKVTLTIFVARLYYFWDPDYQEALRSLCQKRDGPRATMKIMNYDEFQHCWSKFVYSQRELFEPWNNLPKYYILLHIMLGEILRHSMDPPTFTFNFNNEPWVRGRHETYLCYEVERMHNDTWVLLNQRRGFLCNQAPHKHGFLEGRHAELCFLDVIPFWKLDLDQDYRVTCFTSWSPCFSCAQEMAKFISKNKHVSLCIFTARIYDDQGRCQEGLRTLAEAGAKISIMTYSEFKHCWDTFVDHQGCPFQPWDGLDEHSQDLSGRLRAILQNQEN
Summary of the method: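 HeLa cells stably expressing Vif and A3G-eYFP, 700 cells/well, incubated overnight at 37 deg C, then exposed to compound overnight at 37 deg C. Inhibition of Vif-mediated degradation read as increased yellow fluorescence (Ex 488/Em 500-530) by laser-scanning cytometry.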

## CCOC(=O)C(Cc1ccc(Cl)cc1Cl)c1ccno1 (configuration not stated)
[1]
  Potency: inactive
[2]
  Potency: inactive
[3]
  Potency: inactive
[4]
  Potency: inactive

## O=C1/C(=C\c2cccc(O)c2O)SC(=S)N1Cc1ccccc1
[1]
  Potency: 75.7 µM (active)
[2]
  Potency: inactive
[5]
  Potency: inactive
[6]
  Potency: inactive

## CN(C)c1ccc(/C=C/c2sc3ccccc3[n+]2CCCCBr)cc1
[1]
  Potency: inactive
[2]
  Potency: inactive
[5]
  Potency: inactive

## CC(C)(C)NC(=O)C(c1ccc(C(F)(F)F)cc1)n1c(=O)c(-c2ccco2)nc2ccccc21 (configuration not stated)
[1]
  Potency: 75.7 µM (active)
[2]
  Potency: inactive
[3]
  Potency: inactive
[4]
  Potency: inactive

## O=C(O)Cc1ccc(C(=O)c2ccc(Cl)cc2Cl)s1
[1]
  Potency: inactive
[2]
  Potency: inactive
[3]
  Potency: inactive
[4]
  Potency: inactive

## COc1cc(Br)cc(C(=O)N2CCc3ccccc32)c1OC
[1]
  Potency: inactive
[2]
  Potency: inactive
[3]
  Potency: inactive
[4]
  Potency: inactive

## Oc1ccc2ccccc2c1-c1sc(Nc2ccccc2)n[n+]1-c1ccc(F)cc1
[7]
  Potency: 10.3 µM (active)
[1]
  Potency: 19 µM (active)
[2]
  Potency: inactive
[3]
  Potency: inactive
[4]
  Potency: inactive

## COc1ccc(C2OCC3(COC(C)=O)C(C)C=C(C)C2C3C)cc1 (configuration not stated)
[8]
  outcome: inactive
[9]
  outcome: inactive
[1]
  Potency: inactive
[2]
  Potency: inactive
[3]
  Potency: inactive

## Cc1ccc(C)c(NC(=O)N2CCN3CCCCC3C2)c1 (configuration not stated)
[1]
  Potency: inactive
[2]
  Potency: inactive
[5]
  Potency: inactive
[6]
  Potency: inactive

## COC(=O)c1cc(C(=O)OC)n(Cc2ccc(F)cc2)c1C
[1]
  Potency: inactive
[2]
  Potency: inactive
[3]
  Potency: inactive
[4]
  Potency: inactive

## O=C(N/N=C\c1c(O)ccc2ccccc12)c1ccc(S(=O)(=O)N2CCCCC2)cc1
[1]
  Potency: inactive
[2]
  Potency: 44.7 µM (active)
[5]
  Potency: inactive
[6]
  activity change, negative = inhibition: -15.1% [at 30.8 µM]

## O=C(c1ccco1)N1N=C2CCCCCC2C1(O)C(F)(F)F (configuration not stated)
[1]
  Potency: inactive
[2]
  Potency: inactive
[3]
  Potency: inactive
[4]
  Potency: inactive

## COc1ccccc1CN(C)CC(=O)Nc1ccc(Cl)cc1F
[1]
  Potency: inactive
[2]
  Potency: inactive
[5]
  Potency: inactive
[6]
  Potency: inactive

## Cc1cc(C)c2nc(N3C(=O)C(O)=C(C(=O)c4ccco4)C3c3cccc(O)c3)sc2c1 (configuration not stated)
[1]
  Potency: 26.9 µM (active)
[2]
  Potency: inactive
[3]
  Potency: inactive
[4]
  Potency: inactive

## COc1ccc(/C=C2/C(=O)N(CC3CCCO3)C(=S)N2C)c(OC)c1 (configuration not stated)
[1]
  Potency: 84.9 µM (active)
[2]
  Potency: inactive
[3]
  Potency: inactive
[4]
  Potency: inactive

## COc1ccccc1C(=O)Nc1ccccc1C(=O)N1C(C)CCCC1C (configuration not stated)
[1]
  Potency: inactive
[2]
  Potency: inactive
[3]
  Potency: inactive
[4]
  Potency: inactive

## NS(=O)(=O)c1cccc(Nc2nc3ccccc3nc2NS(=O)(=O)c2ccc(Cl)cc2)c1
[1]
  Potency: 75.7 µM (active)
[2]
  Potency: inactive
[3]
  Potency: inactive
[4]
  Potency: inactive

## CCCCN(CCC#N)c1ccc(/C=C/c2ccnc3ccccc23)cc1
[1]
  Potency: inactive
[2]
  Potency: inactive
[5]
  Potency: inactive
